Results as given in PubChem BioAssay AID602314 (ICCB-Longwood Screening Facility, Harvard Medical School, 2012).
Hit rate of the full screen: of about 84,000 compounds, about 110 (0.13%) were called active. This is one part of a sample in which actives are shown more often than they occur. A number with no mark means an inactive call. Rule as the data show it: active = inhibition above about 30% (passing the limit was not always enough); inactive = the rest.

Test system: MgrA (MarR family transcriptional regulator), Staphylococcus aureus Newman
Test: modulators of MgrA DNA binding – biochemical, S. aureus Newman, fluorescence polarization, primary screen (AID 602314);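 also: 0% = protein plus DNA without compound and 100% = DNA alone without protein; higher means less MgrA bound to DNA so lower polarization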
Conditions: stronger effect = higher value, concentration not given here

SMILES	inhibition
CCOC(=O)c1sc(SC)c2c1CC(c1ccc(C)cc1)CC2=O (stereo not given)	-0.2%
O=C(Nc1cccc2ccccc12)NC1CC1	1.3%
CC(=O)N1N=C(c2c(-c3ccccc3)c3cc(Cl)ccc3[nH]c2=O)CC1c1cccc(Br)c1 (stereo not given)	-1.4%
CCOC(=O)c1sc(NC(=O)c2sc3ccccc3c2Cl)nc1-c1ccccc1	-3.1%
CC(NC(=S)Nc1ccc(S(N)(=O)=O)cc1)c1ccc2c(c1)OCO2 (stereo not given)	0.45%
CC1(C)CC(=O)C2=C(C1)OC1=C(C(=O)CC(C)(C)C1)C2c1cn(Cc2ccc(Cl)cc2Cl)nc1-c1ccccc1	-0.5%
Cc1ccc(C(=O)[C@@H]2[C@@H](C(C)(C)C)C(C#N)(C#N)[C@@]3(C)C=Cc4ccccc4N23)cc1	-0.85%
CCOC(=O)C1CCCN(c2c3c(nc4cc(-c5ccc(C)cc5)nn24)CCC3)C1 (stereo not given)	-2.15%
N=C1/C(=C/c2ccc(SCc3ccccc3)o2)C(=O)N=C2SC=CN12	1.55%
CCN1CCCc2cc(CN(CCN3CCOCC3)C(=S)Nc3c(C)cc(C)cc3C)ccc21	4.95%
COc1ccc(C)c2c1CCCC2=O	-1.4%
CC(=O)Nc1ccc(-c2nnc(-c3ccco3)o2)cc1	-3.3%
COc1ccc2nc(SCC(=O)c3ccc(Cl)c(Cl)c3)[nH]c2c1	-2.6%
COc1ccccc1C=NC12CN3CN(CN(C3)C1)C2	2.95%
CN(C(=O)CSc1nncc(=O)[nH]1)c1ccccc1	-1.65%
OCC(O)CN(c1ccccc1)c1ccccc1 (stereo not given)	-1.8%
CCn1c(=O)c2ccccc2n(CC(=O)c2ccc(C)cc2)c1=O	-1.25%
c1ccc(CNC2C3CC4CC(C3)CC2C4)nc1 (stereo not given)	-6%
COCCn1c(N)cc(=O)[nH]c1=S	0.65%
O=C(O)C1C2CCC(C2)C1C(=O)NCCCN1CCCC1=O (stereo not given)	1.45%
Cn1c(-c2ccccc2)c[n+]2c1CCCCC2	-2.6%
CCC(=O)Nc1cc(NC(=O)c2ccco2)ccc1C	-1.65%
COc1ccc(NC(=O)Nc2ccc(N3CCOCC3)cc2)cc1	-0.2%
CC12CC[C@H](CC1=O)C2(C)C	0.7%
c1ccc(NC2CCCCC2)cc1	-1.2%

SMILES	inhibition
O=c1[nH]c(O)c(C=NCCCn2ccnc2)c(=O)[nH]1	5.6%
N#CCc1ccc(OCc2ccc(Cl)c(Cl)c2)cc1	-1.9%
CCOC(=O)CC1=C(C(=O)OCC)C(c2c(F)cccc2Cl)C(C#N)=C(N)O1 (stereo not given)	0.2%
CCOc1ccc(CC(C(=O)O)C(=O)O)cc1	0.1%
CN1C(=O)C2N=NN(c3ccccc3)C2C1=O (stereo not given)	1.8%
O=C(COc1ccc(C2Nc3cccc4cccc(c34)N2)cc1)Nc1ccccc1	1.95%
CCCCn1c(SCC(=O)N(C(C)C)C(C)C)nc2c1c(=O)n(C)c(=O)n2C	0.4%
OC1(C(F)(F)F)CC(c2ccccc2)=NN1c1cccc2cccnc12 (stereo not given)	-1.3%
COc1cccc(CC(=O)Nc2ccc(-c3csc(C)n3)cc2)c1	-0.65%
CC(C)c1ccc(NC(=O)CN2N=C(c3ccc(Cl)cc3)CCC2=O)cc1	0.65%
COc1ccccc1N1C(=O)C(=Cc2ccco2)C(=O)N(c2ccccc2OC)C1=O	2.2%
O=C1CCCN1c1ccc(OC(F)(F)F)cc1	-1.5%
O=C1C(Nc2ccc(O)cc2)=C(n2nnc3ccccc32)C(=O)c2ccccc21	-0.3%
CCOCCOC(=O)C1=C(C)NC2=C(C(=O)CC(c3ccccc3)C2)C1c1cc2c(cc1Br)OCO2 (stereo not given)	-2.9%
CCOC(=O)c1sc(NC(C)=O)c(C#N)c1C	-2.1%
CN(C)C(=O)Cn1c(=O)n(S(=O)(=O)c2ccccc2)c2ccccc21	7.3%
N#CC(=C1C(=O)c2ccccc2C1=O)c1nc2ccccc2[nH]1	59.7% (active)
Cc1ccc2c(c1)c1c(n2CC(O)CNCc2ccccc2)CCCC1 (stereo not given)	-1.7%
O=C(Nc1ccccc1-c1nc2ccccc2[nH]1)c1ccccc1Br	-2.6%
CCCN(c1ccc(C)cc1)c1nc(=O)c2cccnc2s1	0.75%
O=C(c1ccco1)N1CCN(c2cnn(-c3ccccc3)c(=O)c2Cl)CC1	-0.95%
O=C1/C(=C\c2cccs2)SC(=S)N1CCCC(=O)N1CCCc2ccccc21	2.75%
COC(=O)C1=Cc2cc(Cl)ccc2OC1	0.15%
O=C(O)CCc1nn2c(=O)c3ccccc3nc2s1	-0.2%
COc1ccc(N=Cc2nc(-c3ccccc3Br)oc2O)c([N+](=O)[O-])c1	4.2%
